About 79,000 compounds went through this panel and 15% of them were active in at least one assay; those are over-represented in the sample as a whole. No stated cut-off is given here; in the data, active means growth inhibition above about 70%; inactive means the rest.
How the values were obtained:
[1] = NCI Yeast Anticancer Drug Screen. Data for the rad50 strain (AID 155);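 further: 0% = growth of vehicle-only cultures of the same strain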; conditions: S. cerevisiae rad50 strain growth inhibition; at 50.0 µM; stronger effect = higher value
Method in brief: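 Compounds were tested on a yeast strain with an engineered DNA damage repair alteration; the reported value is growth inhibition normalised to vehicle treatment.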

[2] = NCI Yeast Anticancer Drug Screen. Data for the mec2-1 strain (AID 157); conditions: S. cerevisiae mec2-1 strain, at 50.0 µM, stronger effect = higher value
Method in brief: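 Readout is yeast growth inhibition, normalised to vehicle-treated controls, in the mec2-1 strain exposed to compound.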

[3] = NCI Yeast Anticancer Drug Screen. Data for the sgs1 mgt1 strain (AID 161);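 further: 0% = growth of cultures given vehicle only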; conditions: S. cerevisiae sgs1 mgt1 strain, at 50.0 µM, stronger effect = higher value
Method in brief: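 Yeast cells carrying a defined DNA-repair defect were exposed to test compounds. Growth inhibition was measured relative to vehicle-treated controls.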

[4] = NCI Yeast Anticancer Drug Screen. Data for the cln2 rad14 strain (AID 165);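 further: 0% = growth equal to vehicle treated cultures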; conditions: S. cerevisiae cln2 rad14 strain, at 50.0 µM, stronger effect = higher value
Method in brief: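 Relative to vehicle controls, growth inhibition of compound-treated cln2 rad14 yeast was recorded.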

[5] = NCI Yeast Anticancer Drug Screen. Data for the bub3 strain (AID 167); conditions: S. cerevisiae bub3 mutant strain, at 50.0 µM, stronger effect = higher value
Method in brief: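 Growth of a checkpoint-deficient yeast mutant is measured after compound exposure. Values represent inhibition relative to vehicle.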

[6] = NCI Yeast Anticancer Drug Screen. Data for the mlh1 rad18 strain (AID 175); conditions: S. cerevisiae mlh1 rad18 strain growth inhibition; at 50.0 µM; stronger effect = higher value
Method in brief: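 Test agents were incubated with a yeast strain of defined genotype (DNA damage repair defect). Inhibition of growth was derived by comparison with vehicle-exposed cultures.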

Measured: growth inhibition

O=C(CO)CC(=O)C(=O)Nc1nc([N+](=O)[O-])cs1
inactive: [1] -18.1% | [2] -31.8% | [3] 21% | [4] 7.9% | [5] -16.1% | [6] -21.5%

Oc1ccc(OCc2ccccc2)cc1CN1CCOCC1
inactive: [1] 17.2% | [2] 7.85% | [3] 27.3% | [4] 7.15% | [5] 22.9% | [6] 34.5%

OCc1ccccc1CN1CCCC1
inactive: [1] 8.65% | [2] 1.15% | [3] 17.8% | [4] -40.1% | [5] 8.1% | [6] -14.3%

Cc1ccc(NC(=O)NCc2ccncc2)cc1NC(=O)NCc1ccncc1
inactive: [1] 13% | [2] 15% | [3] 20.8% | [4] 20.2% | [5] 30.9% | [6] 24.8%

Cc1nc(Nc2ccccc2)c(C#N)c(=O)[nH]1
inactive: [1] -19.6% | [2] -16.4% | [3] -15.6% | [4] -10.1% | [5] -2.95% | [6] -7.05%

O=c1[nH]nc(Sc2ccccc2)c(=O)[nH]1
inactive: [1] -11.8% | [2] -3.4% | [3] -12.6% | [4] -10.4% | [5] -11.4% | [6] -14.9%

CN(C)CCCNc1nnc(NCCCN(C)C)c2[nH]cnc12
inactive: [1] -3.2% | [2] -4.2% | [3] 7.85% | [4] -24.9% | [5] 6.5% | [6] -4.35%

CSc1ccc(N=Cc2ccccc2O)cc1
inactive: [1] 11.2% | [2] -40% | [3] 22.2% | [4] 15.1% | [5] 8.85% | [6] 19.4%

CCCNCc1cccc2ccnc(C)c12
inactive: [1] 40.9% | [2] 9.6% | [3] 0.45% | [4] 17.6% | [5] 15.9% | [6] 28.6%

O=CNC(CSC(=O)c1ccccc1)C(=O)O (stereo not drawn)
inactive: [1] -0.35% | [2] -3.75% | [3] -7.2% | [4] -15.2% | [5] -11.7% | [6] -12.7%

NC(=O)C(Cc1ccc(O)cc1)NC(=O)c1ccccc1 (stereo not drawn)
inactive: [1] -8.8% | [2] -16.6% | [3] -0.1% | [4] 1.85% | [5] 22.1% | [6] -14.2%

COc1ccc(-n2c(N)c(C#N)c(C#N)c2-c2ccccc2)cc1
inactive: [1] 7.85% | [2] 8.6% | [3] -16.6% | [4] -4.95% | [5] -6.25% | [6] -49.1%

COc1ccc(C2C3=C(CCCC3=O)OC3=C2C(=O)CCC3)cc1
inactive: [1] -6.85% | [2] 1.4% | [3] -16.2% | [4] -17.2% | [5] 9.65% | [6] 12.7%

ClCCCCOC1CCCCO1 (stereo not drawn)
inactive: [1] -4.6% | [2] 5.35% | [3] 4.9% | [4] 2.7% | [5] -12.7% | [6] -29.8%

COc1cc(C(=O)O[C@H]2CCC3CCC2N3C)cc(OC)c1OC (stereo partly drawn)
inactive: [1] -46.4% | [2] -31.7% | [3] -4.05% | [4] -9.45% | [5] -3.85% | [6] -47%

CSc1nc(NC2OCC(OC(C)=O)C(OC(C)=O)C2OC(C)=O)c(N=C(C)C(C)=O)c(=O)[nH]1 (stereo not drawn)
inactive: [1] -3.9% | [2] 17.7% | [3] 15.2% | [4] 4.95% | [5] 3.05% | [6] 12.8%

C[C@H](N)[C@@H](O)/C=C/c1ccccc1
inactive: [1] 8% | [2] -16.9% | [3] -0.05% | [4] -4.7% | [5] -9.7% | [6] -8.7%

CCNc1ccc(S(=O)(=O)O)cc1C(=O)O
inactive: [1] 0.45% | [2] 4.05% | [3] 0% | [4] -11.8% | [5] 1.25% | [6] -4.6%

O=C(CC1Sc2ccccc2NC1=O)NNc1c(Cl)cc(Cl)cc1Cl (stereo not drawn)
inactive: [1] 6.45% | [2] 0.9% | [3] 4% | [4] 17.3% | [5] 0.55% | [6] 33%

CSc1ncc(C#N)c2nc(-c3ccccc3)nn12
inactive: [1] 5.6% | [2] 13.9% | [3] 3.35% | [4] 8.1% | [5] 12.1% | [6] 18.3%

Cc1ccc(NC(=O)c2ccccc2[N+](=O)[O-])cc1
inactive: [1] 12.5% | [2] 15.8% | [3] 0.1% | [4] 20.4% | [5] -2.1% | [6] -10.2%

CN(C)C1CS(=O)(=O)OC2=C1CCSc1ccccc12 (stereo not drawn)
inactive: [1] 5.1% | [2] 12.1% | [3] 11.4% | [4] -84.7% | [5] -5.65% | [6] 7.6%

CCOC(=O)Cc1csc(NC(NC(=O)OCC)(C(=O)OCC)C(F)(F)F)n1 (stereo not drawn)
inactive: [1] 2.4% | [2] -0.3% | [3] -17.9% | [4] -4.2% | [5] -12.3% | [6] -6.25%

CCCCCCCCN(CCCCCCCC)CC(O)c1ccc2cc(Br)c3ccccc3c2c1 (stereo not drawn)
inactive: [1] 25.9% | [2] 26.2% | [3] 46.5% | [4] 47.1% | [5] 24% | [6] 49.4%

O=C1c2ccccc2C(=O)c2c1ccc1c2N=C(c2ccc(F)cc2)CC(c2ccc(Cl)c(Cl)c2)N1 (stereo not drawn)
inactive: [1] 58% | [2] 20.1% | [3] 5% | [4] -14.7% | [5] 7.65% | [6] 43.6%

COc1ccc(Nc2nc(N)nc3c2ncn3C2OC(CO)C(O)C2O)cc1 (stereo not drawn)
inactive: [1] -9.6% | [2] -17.9% | [3] -13.2% | [4] -7% | [5] 2.05% | [6] -11.5%

Cc1ccc(N2CCN(c3ccc([N+](=O)[O-])cc3)CC2)cc1Cl
inactive: [1] -6.15% | [2] 7.15% | [3] 2.85% | [4] -12.4% | [5] 0.15% | [6] -28.3%

Cc1[nH]c(=O)c(C#N)c(C)c1[N+](=O)[O-]
inactive: [1] -0.05% | [2] 20.3% | [3] 3.95% | [4] -35.7% | [5] 10.6% | [6] 1.9%

Cc1cc(Br)cc(C)c1NC(=O)C(=O)CC(=O)c1sc(-n2nc(-c3ccccc3)cc2-c2ccccc2)nc1C
inactive: [1] 5.7% | [2] 1.75% | [3] -32.5% | [4] 28.5% | [5] 33.8% | [6] 15.7%

COc1cccc(C2CC(C)=Nc3c(ccc4c3C(=O)c3ccccc3C4=O)N2)c1O (stereo not drawn)
inactive: [1] 1.2% | [2] 17.9% | [3] 24.6% | [4] 7.8% | [5] 11.8% | [6] 14.8%

CC(=O)C(CCC#N)(CCC#N)C(=O)Nc1ccccc1
inactive: [1] -9% | [2] 10.5% | [3] 3.35% | [4] -6% | [5] -2.05% | [6] -21.5%

Cn1ccc(=O)c2ccccc21
inactive: [1] 3.1% | [2] -1% | [3] -8.55% | [4] 3.45% | [5] 6.1% | [6] 1.9%

CCCCOC(=O)C(N)Cc1ccccc1 (stereo not drawn)
inactive: [1] -20.4% | [2] -2.3% | [3] -5.65% | [4] -44.5% | [5] 23.6% | [6] -22.2%

O=C1C(=Cc2ccccc2)C(=O)c2ccccc21
inactive: [1] 2.55% | [2] 25.6% | [3] 8.65% | [4] -17.6% | [5] 24.7% | [6] 9.3%

CCCCOCCOCCOC(=O)c1ccc(C)cc1
inactive: [1] 3.9% | [2] -11% | [3] -13.8% | [4] -49.9% | [5] 46% | [6] 11%

COc1ccc(C)cc1NC(=S)NC(=O)c1ccc(Cl)cc1Cl
inactive: [1] 1.7% | [2] 13.7% | [3] 8.15% | [4] -12.6% | [5] 4.7% | [6] 0.75%

O=C(CCCCC(=O)Oc1ccc([N+](=O)[O-])cc1)Oc1ccc([N+](=O)[O-])cc1
inactive: [1] 10.9% | [2] 3.25% | [3] 13.3% | [4] 32% | [5] 3.4% | [6] 33%

CCOC(=O)C1CCC(=O)N1Cc1c[nH]c2ccccc12 (stereo not drawn)
inactive: [1] 3.2% | [2] -12.7% | [3] -5.1% | [4] 1% | [5] 21.4% | [6] -14.7%

Reference: PubChem BioAssay (NCI)
